{"source": "the supplement of paper PMC11219838", "note": "Values without a mark were called inactive.", "data": [{"test_system": "Caenorhabditis elegans L1 (N2)", "assay": "survival and reproduction score of C. elegans L1 (0: 0-10 living worms, 1: 11-20, 2: 21-50, 3: >50, 4: overgrown) (score 0-4); higher = more worms, less nematicidal, active = 1 or less; extreme values may be limits of the assay", "conditions": "60 µM; 6 days; temperature: 20 °C", "procedure,_shortened": "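Synchronized C. elegans N2 L1s (about 20 per well) were grown in 96-well plates in liquid NGM with E. coli HB101 and compound at 60 µM final (0.6% v/v DMSO), shaken sealed at 200 rpm and 20 °C for 6 days. The ordinal score for survival and reproduction counted living worms per well under a dissection microscope. The scale ran 0 (0–10 worms) to 4 (overgrown, starved), averaged over two biological replicates.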", "values": [{"smiles": "CC(C)C(=O)Nc1ccccc1-c1nc(-c2ccccn2)no1", "survival and reproduction score": 4}, {"smiles": "O=C(NCCc1ccccc1)c1ccccc1-c1nc(-c2ccccc2Cl)no1", "survival and reproduction score": 4}, {"smiles": "c1ccc(COc2cccc(-c3nc(-c4ccccn4)no3)c2)cc1", "survival and reproduction score": 4}, {"smiles": "CCOc1nc(-c2ccc(C)cc2)ccc1-c1noc(-c2cccnc2)n1", "survival and reproduction score": 4}, {"smiles": "Cc1ccc(-c2nnc(SCC(=O)Nc3nccs3)o2)cc1", "survival and reproduction score": 4}, {"smiles": "COc1cccc(-c2noc(COc3cccc(C)c3)n2)c1", "survival and reproduction score": 4}, {"smiles": "Cc1ccc(SCc2nc(-c3ccc(C)cc3)no2)cc1", "survival and reproduction score": 4}, {"smiles": "CCOc1ccccc1-c1nnc(SCC(=O)NC(C)CC)o1", "note": "(centres undefined)", "survival and reproduction score": 4}, {"smiles": "Cc1ccc(-c2nc(-c3ccccn3)no2)cc1C", "survival and reproduction score": 3.5}, {"smiles": "Fc1ccc(CSc2nnc(-c3ccccn3)o2)cc1", "survival and reproduction score": 4}, {"smiles": "Cc1cc(OCc2nc(-c3ccccn3)no2)ccc1Br", "survival and reproduction score": 4}, {"smiles": "Cc1ccc(-c2nc(-c3cccc(C)c3)no2)cc1", "survival and reproduction score": "1 (active)"}, {"smiles": "CCN(Cc1ccccc1)C(=O)c1ccccc1-c1nc(-c2cccc(C)c2)no1", "survival and reproduction score": 4}, {"smiles": "COc1ccc(-c2nnc(SCc3ccccc3C)o2)cc1", "survival and reproduction score": 4}, {"smiles": "CCOC(=O)c1ccc(NC(=O)c2ccccc2-c2nc(-c3cccc(C)c3)no2)cc1", "survival and reproduction score": 4}, {"smiles": "CNC(=O)c1ccccc1-c1nc(-c2ccccc2Cl)no1", "survival and reproduction score": 4}, {"smiles": "C=C(C)COc1ccc(-c2nc(-c3cccnc3)no2)cc1", "survival and reproduction score": 3}, {"smiles": "Cn1c(SCc2nc(-c3cccs3)no2)nnc1-c1ccco1", "survival and reproduction score": 4}, {"smiles": "CCOc1cc(-c2nc(-c3ccccc3C)no2)cc(OCC)c1OCC", "survival and reproduction score": 4}]}]}
